# Most compounds without a hit are left out; they make up all but 7.3% or so of the library.
# VACV mCherry inh: vaccinia inhibition (mCherry reporter); Vaccinia virus mCherry reporter infection, fluorescence; AID 720579; Potency, µM (titrated, usually from 36.5 µM), for the others: at the top dose activity change, negative = inhibition, most hits filed as inhibitors; 310,000 compounds, 0.63% hits; calls by dose curve; tested in A549 cells; note: potency is the fitted concentration of half-maximal effect; nearly all actives have a fitted effect of over 35% in size
# HCMV inh: human cytomegalovirus inhibition; HFF cells, HCMV-luciferase reporter, 72 h; active compounds read low; activity change, negative = inhibition, % at 57.5 µM; 410,000 compounds, 4.5% hits; in the data active = activity change below about -60%; inconclusive = no clear call, values can overlap the other calls; inactive = above about -39%
#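 Two compound doses tested in HFFs infected with HCMV-luciferase, MOI 1 PFU/cell, 72 h at 37C. Lysate luminescence read with OneGlo; data normalized against buffer-only and 10uM Salinomycin inhibitor controls.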
# VACV Venus inh: vaccinia inhibition (Venus reporter). Vaccinia virus Venus reporter expression, fluorescence. Potency, µM (titrated, usually from 36.5 µM), without a hit: top-dose activity change, negative = inhibition, usual class: inhibitors. 330,000 compounds, 0.46% hits. AID 720580; calls by dose curve; tested in A549 cells; note: potency is the fitted concentration of half-maximal effect; nearly all actives have a fitted effect of over 30% in size
# HCV inh: inhibitors of hepatitis C virus infection. Huh7.5.1 HCVcc-Cre infection, luciferase reporter, 44 h. Potency, µM (top dose mostly 41.8 µM), for the others: at the highest dose activity change, negative = inhibition, most hits filed as inhibitors. 340,000 compounds, 3.4% hits; active = well fitted inhibition curve with a large enough effect; inconclusive = small, poorly fitted or top-dose-only effect, or another doubt; inactive = no such curve, though single readings can be large or run the other way; note: potency is the fitted concentration of half-maximal effect
#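 Cells (1,000/well) were plated 4 h before compound, then infected with HCVcc-Cre virus (~0.5 moi). After 44 h further culture, infection was read as luciferase luminescence following a 15 min substrate incubation at room temperature.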
# FMDV inh: antivirals against foot and mouth disease virus | Potency, µM (top dose mostly 57.9 µM), for the others: at the highest dose activity change, negative = inhibition, actives largely listed as inhibitors | FMDV antiviral cell-based qHTS | AID 1159524 | 410,000 compounds, 1.2% hits; calls by dose curve; tested in HEK293T cells; note: read-out not given here; potency is the fitted concentration of half-maximal effect; nearly all actives have a fitted effect of over 45% in size
# * marks the source's active call; other numbers are inactive results; i = inactive; ? = inconclusive; · = no result given; [ ] = remark or other dose. % is set by controls: 0 for no effect and ±100 for the full control effect.
SMILES,VACV mCherry inh,HCMV inh,VACV Venus inh,HCV inh,FMDV inh
COc1ccc(N=c2nc(-c3ccccc3)n(-c3ccc(C)cc3)s2)cc1,11µM*,·,?,·,·
CCOc1cc(/C=N/NC(=O)c2ccc(O)cc2)ccc1Oc1nc(Cl)ncc1F,·,-71*,·,-21%,-25%
O=C(NCc1nnc(SCc2ccccc2)n1-c1ccccc1)C12CC3CC(CC(C3)C1)C2,?,31,?,?,-21%
CCC(=O)Nc1cccc(C(=O)/C=C/c2cc(Br)ccc2OC)c1,?,-104*,?,11µM*,8.9µM*
COc1ccc(-c2nc(NC(=O)c3ccc(OCC(=O)Nc4ccc(F)cc4)c(OC)c3)sc2C)cc1,?,23,?,?,18µM*
O=S1(=O)N(CCN2CC=C(c3c[nH]c4cc(F)ccc34)CC2)c2cccc3c2N1CCC3,i,-80*,-12%,?,0%
CCOC(=O)c1c(S(=O)(=O)N2CCCC(C(=O)NCc3ccc(Cl)cc3)C2)c(C)n(C)c1C (stereo not drawn),-9%,-11,-11%,·,15%
C/C(=N\NC(=O)c1cccc(S(=O)(=O)N2CCCC2)c1)c1ccc(OCC(=O)N(C)C)cc1,i,-21,-7%,?,-12%
Cc1ccc(-c2c[n+](CC(=O)Nc3c(C)cccc3C)c3n2CCC3)cc1,·,-68*,·,2%,-18%
COc1cccc(CNC(=O)c2c(OC)cc(=O)n3c2CCN(C(=O)c2ccc(Cl)cc2)CC3)c1,i,·,0%,·,0%
O=C(/C=C/c1ccco1)N(Cc1ccc(Cl)cc1)C1CCS(=O)(=O)C1 (stereo not drawn),-17%,-23,-9%,1.1µM*,-3%
O=C(CCCn1c(=S)[nH]c2ccsc2c1=O)Nc1ccc(F)cc1,-1%,24,-13%,·,?
Cn1cnc([N+](=O)[O-])c1S(=O)(=O)Oc1ccc(Cl)cc1,?,18,-14%,?,20µM*
CC1CCCN(C(=O)c2cc3ccc4cccnc4c3[nH]2)C1 (stereo not drawn),0%,-81*,-15%,·,14µM*
O=C(/C=C/c1ccccc1Cl)c1cccnc1,·,-15,-15%,?,14µM*
Fc1ccccc1Oc1nc(-c2ccncc2)nc2ccccc12,·,-33,·,0.56µM*,-30%
COc1cccc(OCCCN2CCN(S(=O)(=O)c3ccc(NC(C)=O)cc3)CC2)c1,·,-81*,·,13µM*,14µM*
O=C(NCCN1Cc2ccccc2OC(c2ccsc2)C1)c1cncs1 (stereo not drawn),-11%,·,-5%,·,-6%
Cc1cc(C)cc(CC(Cc2nc3ccccc3[nH]2)c2nc3ccccc3[nH]2)c1 (stereo not drawn),-14%[1.46 µM],-101*,14µM*,5µM*,?
O=C(NNC(=O)c1ccccc1O)c1cc2ccccc2o1,?,43,-6%,10%,20%
Cc1cccc(C(=O)NC2CCN(S(=O)(=O)c3cccc(F)c3)CC2)c1,·,-60*,·,-23%,-9%
COC(=O)c1ccc(SCC(=O)NCc2ccccc2)c([N+](=O)[O-])c1,-3%,42,-5%,14µM*,-3%
Cc1ccc(-c2nnc(Nc3ccc(Cl)c(Cl)c3)c3ccccc23)cc1S(=O)(=O)N(C)C,-18%,-13,-13%,·,36%
C/C(N)=C(/C#N)C(=O)CSc1nc(-c2ccccc2)c(-c2ccccc2)o1,-13%,-30,-5%,-28%,-21%
Cn1c(C(=O)N2CCCC2)cc2c(=O)n(C)c3ccccc3c21,·,-7,·,10%,-2%
SMILES,VACV mCherry inh,HCMV inh,VACV Venus inh,HCV inh,FMDV inh
O=c1[nH]c2cc3c(cc2cc1C(c1nnnn1Cc1ccccc1)N1CCCCCC1)OCCO3 (stereo not drawn),·,15,·,-5%,11%
COc1ccccc1Nc1c2c(nc3ccc(NC(=O)c4ccccc4F)cc13)CCCC2,?,-100*,?,·,?
COC(=O)c1cc2oc(C)cc2n1Cc1ccccc1Cl,-15%,-6,-9%,·,-1%
O=C1C2C3c4ccccc4C(c4ccccc43)C2C(=O)N1c1ccncc1 (stereo not drawn),·,-64*,·,?,?
COc1cccc2c1C(CO)N1C(C#N)C3CC(C(=O)O)C(C1C2)N3C (stereo not drawn),?,-77*,?,1.1µM*,-22%
Cc1ccnc(Cc2ccccc2)n1,-27%,?,-16%,20%,-6%
Cc1ccc(C)c(-n2nnnc2Sc2nc([N+](=O)[O-])nn2C)c1,?,-70*,?,15%,2%
Cn1c(-c2ccc(F)cc2)cnc1NCc1cc2c(cc1[N+](=O)[O-])OCO2,-6%,12,-13%,13µM*,5%
COc1cc(O)c(NC(C)=O)c2nonc12,-21%,2,3%,5%,·
CN(C)c1ccc(-c2n[nH]c(=S)n2-c2ccccc2)cc1,-18%,15,-19%,-5%,-7%
Cc1ccc(-c2nnc3n2N=C(c2ccccc2)CS3)cc1,-15%,1,-10%,-4%,-2%
COc1ccc(CNc2nc3c(-c4ccc(C)cc4)nnn3c3ccccc23)cc1,-1%,82,-1%,·,20%
CCC(=O)N1CCc2cc(Br)cc(S(=O)(=O)CCC(=O)N(CC)Cc3ccccc3)c21,-4%,-13,-12%,·,-10%
N=C1/C(=C\c2ccc(OC(=O)c3ccccc3Cl)cc2)C(=O)N=C2SC(N3CCOCC3)=NN12,·,26,·,-5%,44%
O=C(NCCSCc1c(F)cccc1Cl)C1CCN(S(=O)(=O)Cc2ccccc2)CC1,-1%,14,1%,·,-7%
C=C(C)CSc1cc(C)c(C#N)c2nc3ccccc3n12,i,-75*,-3%,11µM*,?
O=C(COc1ccccc1F)Nc1ccc2oc(-c3cccc(Cl)c3)nc2c1,-22%,41,-28%,·,-8%
Cc1cccc(-c2nc(SCCCOc3ccccc3Cl)n3[nH]c(=O)cc3n2)c1,-8%,52,4%,·,8%
C(=N\Nc1nc2ccccc2[nH]1)/C1CCCCC1,-21%,-87*,-9%,6%,19%
O=C(CSc1ncn[nH]1)NCCc1ccccc1,-16%,7,-15%,5%,-9%
Cc1cccc(NC(=O)C2CCN(S(=O)(=O)c3ccc4ccccc4c3)CC2)n1,-27%,-19,-13%,?,25µM*
CC1=C(C(=O)Nc2ccccn2)C(c2ccccc2)n2ncnc2N1 (stereo not drawn),·,-5,-1%,10%,13%
O=C(Cc1ccc(F)cc1)N/N=C/c1ccccn1,·,-21,·,6%,13%
Cc1ccccc1Nc1cc2ccccc2c(=O)[nH]1,·,·,10µM*,-24%,-12%
CO[C@H]1[C@H](NC(=O)c2ccsc2)c2ccccc2C12CCN(Cc1cc(Cl)ccc1O)CC2,-28%,·,-18%,·,-11%
CNCCc1c[nH]c2ccc(O)cc12,i,-8,-7%,3.2µM*,0%
CN(C)S(=O)(=O)c1cccc(NC(=O)CCSc2ccc(Cl)cc2)c1,-11%,?,-21%,10µM*,0%
